Experimental data reported in PubChem BioAssay (EPA / NIEHS).
Values joined by “and” are separate entries in the source; they are usually repeats but may differ in a detail not shown here. Identical values can stand only once. Where a structure was tested more than once in an assay, its records may differ in their call. Active and inactive are the calls of the source. The calls were made as follows: active = hit-call score of the fitted dose curve at least 0.9, where 1 is the maximum; inactive = score below 0.9.

Assay: APR_HepG2_MitoMembPot_72hr: Apredica 72-hour HepG2 Assay for Mitochondrial Membrane Potential (AID 2282917)
Conditions: imaging, actives raise or lower the signal
Procedure: APR_HepG2_72hr is a cell-based, multiplexed-readout assay that uses HepG2, a human liver cell line, with measurements taken at 72 hours after chemical dosing in a 384-well plate.APR_HepG2_MitoMembPot_72hr is one of 10 assay component(s) measured or calculated from the APR_HepG2_72hr assay. It is designed to make measurements of dye binding, a form of membrane potential reporter, as detected with fluorescence intensity signals by HCS Fluorescent Imaging technology.Data from the assay component APR_HepG2_MitoMembPot_72hr was analyzed into 1 assay endpoint. This assay endpoint, APR_HepG2_MitoMembPot_72hr, was analyzed with bidirectional fitting relative to DMSO as the negative control and baseline of activity. Using a type of membrane potential reporter, gain or loss-of-signal activity can be used to understand changes in the signaling. Furthermore, this assay endpoint can be referred to as a primary readout, because this assay has produced multiple assay endpoints where this one serves a signaling function. To generalize the intended target to other relatable targets, this assay endpoint is annotated to the cell morphology intended target family, where the subfamily is organelle conformation.
Cells were treated with dimethyl sulfoxide (DMSO) as a solvent control at a final concentration of 0.5% v/v or with compounds in DMSO with a resulting final DMSO concentration of 0.5% v/v. Compound treatment was done at concentrations of 0.39, 0.78, 1.56, 3.12, 6.24, 12.5, 25, 50, 100, and 200 uM in duplicate on each plate. Cells were treated with compounds for 1, 24, or 72 hr. Carbonyl […] m-chloro-phenylhydrazone (CCCP) and taxol were used as positive controls for mitochondrial function and cytoskeletal stability, respectively; DMSO served as the negative control for this experiment. Cells were fixed by the direct addition of 50 uL formaldehyde in Hank's Balanced Salt Solution (HBSS) to a final concentration of 3.7%. After incubation in the fixation medium for 30 min at room temperature (293-298 K), cells were rinsed twice with HBSS and treated with cell permeabilization buffer (16 uL of 0.5% Triton X-100) for 10 min at room temperature (293-298 K) before labeling. For mitochondrial membrane potential and mitochondrial measurements, pre-fixed cells were incubated with 50 uL of MitoTracker Red CMXRos (Invitrogen) at a concentration of 250 nM for 30 min before fixation. In the remaining cases, post-fixed cells were labeled by incubation with a multiplexed mixture of primary antibodies in HBSS for 60 min at room temperature (293-298 K) to detect immunoreactivity of c-Jun (1:500), phospho-histone H3 (1:100), phospho-histone H2A.x (1:200), p53 (1:400), alpha-tubulin (1:200) and Hoechst 33342 (2 ug/mL). Cells were labeled for multiplexed imaging on two separate plates: a) Hoechst 33342, MitoTracker Red, phospho-histone H3, and alpha-tubulin, and b) Hoechst 33342, phospho-histone H2A.x, and c-Jun. A final rinse with HBSS (50 uL) was performed before analysis. The primary and secondary antibodies for the proteins were phospho-histone H3 (rabbit anti-phospho-histone H3 and FITC-donkey anti-rabbit IgG), phospho-histone H2A.x (mouse anti-phospho-histone H2A.x and FITC-donkey anti-mouse IgG), c-Jun (rabbit anti-phospho-c-Jun and Cy3-donkey anti-rabbit IgG), p53 (sheep anti-p53 and Cy5-donkey anti-sheep IgG), alpha-tubulin (mouse anti-alpha-tubulin and Cy5-donkey anti-mouse IgG). These antibodies are available as the CellCiphr HepG2 assay kit (Millipore).Digital images of each well were captured using a Cellomics ArrayScan VTI (Thermo Scientific Cellomics) (0.8 NA objective, 0.63x optical coupler, and XF-93 filter set) at 20x magnification. The images were acquired using the autofocus feature of the ArrayScan instrument, which entails the following steps. First, the camera focuses on channel 1 (Hoechst 33342), where nuclei are identified. Second, a Z offset of 1 um is used for capturing mitochondria (MitoTracker Red). […]

SMILES | outcome | AC50
Cc1cc(C)nc(NC(=O)NS(=O)(=O)c2ccccc2C(=O)OC2COC2)n1 | inactive | 
CCC(C)Nc1c([N+](=O)[O-])cc(C(C)(C)C)cc1[N+](=O)[O-] (stereo not given) | inactive | 
CCc1ccc(C(=O)NN(C(=O)c2cc(C)cc(C)c2)C(C)(C)C)cc1 | inactive | 
O=[N+]([O-])c1c(Cl)c(Cl)c(Cl)c(Cl)c1Cl | inactive | 
Clc1ccccc1-c1nnc(-c2ccccc2Cl)nn1 | inactive | 
COc1cc(OC)nc(NC(=O)NS(=O)(=O)c2cc(NC=O)ccc2C(=O)N(C)C)n1 | inactive | 
COc1nn(CSP(=S)(OC)OC)c(=O)s1 | inactive | 
Oc1ccc(Cl)cc1Cc1ccccc1 | inactive | 116 µM (active) and 35.4 µM (active) and 66.2 µM (active)
CC[C@H](C)[C@H]1O[C@]2(C=C[C@@H]1C)C[C@@H]1C[C@@H](C/C=C(\C)[C@@H](O[C@H]3C[C@H](OC)[C@@H](O[C@H]4C[C@H](OC)[C@@H](O)[C@H](C)O4)[C@H](C)O3)[C@@H](C)/C=C/C=C3\CO[C@@H]4[C@H](O)C(C)=C[C@@H](C(=O)O1)[C@]34O)O2 (tested in a mixture with another compound) | inactive | 
CCC(C)(C)C(=O)OC1=C(c2ccc(Cl)cc2Cl)C(=O)OC12CCCCC2 | inactive | 
CCC(C)(NC(=O)c1cc(Cl)c(C)c(Cl)c1)C(=O)CCl (stereo not given) | inactive | 
CNC(=O)Oc1ccccc1OC(C)C | inactive | 
O=C1c2ccccc2C(=O)N1SC(Cl)(Cl)Cl |  | 10.4 µM (active)
CC(C)(C)C(O)/C(=C\c1ccc(Cl)cc1Cl)n1cncn1 (stereo not given) | inactive | 
CC(C)(C)C(O)C(Oc1ccc(Cl)cc1)n1cncn1 (stereo not given) | inactive | 37.4 µM (active)
Cc1[nH]c(=O)n(C(C)(C)C)c(=O)c1Cl | inactive | 
CCOC1Oc2ccc(OS(C)(=O)=O)cc2C1(C)C (stereo not given) | inactive | 
O=C(Nc1ccccc1)Nc1cnns1 | inactive | 
COP(=S)(OC)Oc1ccc(SC)c(C)c1 | inactive | 

SMILES | outcome | AC50
CC(C)OC(=O)Nc1cccc(Cl)c1 | inactive | 
CN1CSC(=S)N(C)C1 | inactive | 
CC(C)N(C(=O)COc1nnc(C(F)(F)F)s1)c1ccc(F)cc1 | inactive | 
CCN(CC)C(=O)SCc1ccc(Cl)cc1 | inactive | 
OCCOc1ccccc1 | inactive | 
N#CN | inactive | 
Oc1cc(Cl)ccc1Oc1ccc(Cl)cc1Cl | inactive | 35 µM (active)
CNC(=O)Oc1cccc(N=CN(C)C)c1 | inactive | 
O=C(O)COc1ccc(Cl)cc1Cl | inactive | 
CCOc1nc(NC)nc(NC(=O)NS(=O)(=O)c2ccccc2C(=O)OC)n1 | inactive | 
CCCN(CCC)c1c([N+](=O)[O-])cc(C(F)(F)F)cc1[N+](=O)[O-] | inactive | 
CCS(=O)(=O)c1cccnc1S(=O)(=O)NC(=O)Nc1nc(OC)cc(OC)n1 | inactive | 
CC1(C)C(C=C(Cl)Cl)C1C(=O)OC(C#N)c1ccc(F)c(Oc2ccccc2)c1 (stereo not given) | inactive | 
CCCN(CCOc1c(Cl)cc(Cl)cc1Cl)C(=O)n1ccnc1 | inactive | 
O=C(NC(=O)c1c(F)cccc1F)Nc1ccc(OC(F)(F)C(F)OC(F)(F)F)c(Cl)c1 (stereo not given) | inactive | 
COC(=O)c1ccccc1CS(=O)(=O)NC(=O)Nc1nc(OC)cc(OC)n1 | inactive | 
O=C(O)C(F)(F)C(F)(F)C(F)(F)C(F)(F)C(F)(F)C(F)(F)C(F)(F)F |  | 116 µM (active) and 111 µM (active)
O=C(O)CCCOc1ccc(Cl)cc1Cl | inactive | 
